Sampled rows, rich in hits. Any-hit rate of the full collection: about 0.36%.
IMPase cell inh – membrane-permeable compound that blocks inositol monophosphatase | AID 901 | 120,000 tested, under 10 active | CHO-M1 cells, IP1 accumulation, HTRF TR-FRET ratio | P97697 | inhibition (IP1 accumulation), % at 46.1 µM; active means well fitted curve in the direction sought with a large enough effect in the signal ratio, not every such curve was filed as active; inconclusive means small, poorly fitted or top-dose-only effect, or a change in a side signal; inactive means no such curve, though single readings can be large or run the other way; the % refers to the signal ratio;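 further: cells stimulated with carbachol in lithium chloride buffer; higher means more IMPase inhibition seen as more IP1 and lower FRET ratio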
Target sequence (P97697 whole entry, looked up): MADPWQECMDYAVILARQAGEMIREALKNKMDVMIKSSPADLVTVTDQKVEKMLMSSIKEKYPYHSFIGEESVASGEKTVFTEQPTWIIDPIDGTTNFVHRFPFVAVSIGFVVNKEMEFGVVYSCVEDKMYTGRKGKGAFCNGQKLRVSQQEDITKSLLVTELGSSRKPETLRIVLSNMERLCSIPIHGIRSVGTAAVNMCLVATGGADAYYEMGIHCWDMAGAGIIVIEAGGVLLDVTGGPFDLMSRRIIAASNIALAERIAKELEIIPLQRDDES
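Measured: the HTRF emission ratio (665/620 nm) plus the 620 nm donor channel, each fitted to the Hill equation to give AC50. Cells were CHO-M1 given compounds up to 46 uM and a 30 min carbachol stimulation at 37C.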
IMPase Li cell – cell-permeable IMPase inhibitors with lithium potentiation; CHO-M1 cells, IP1 TR-FRET (IP-One), carbachol + lithium; Potency, µM (titrated, usually from 59.4 µM), most hits filed as inhibitors; 210,000 compounds, 0.35% hits; active means well fitted inhibition curve with a large enough effect; inconclusive means small, poorly fitted or top-dose-only effect; inactive means no such curve, though single readings can be large or run the other way;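 further: IP1 builds up when IMPase is blocked and the TR-FRET signal falls; nearly all actives have a fitted effect of over 50% in size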
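Readout is a homogeneous TR-FRET IP1 immunoassay (Ex 320, Em 665 and 620), where raised cytosolic IP1 lowers signal. Cells were CHO-M1 treated 30 min at 37C with test compounds plus a little lithium; AC50 values came from Hill-equation fitting.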
Each line names hits and unclear results; the compound was inactive in the other large screens.

CCSc1nc2sc3c(c2c(=O)n1-c1ccc(C)cc1)CCCC3	none (no result: IMPase Li cell)
COc1cc([N+](=O)[O-])cc2sc(NC(=O)C3CC3)nc12	IMPase Li cell 22µM (no result: IMPase cell inh)
COc1cc2c(-c3ccc(O)cc3)nc3c(c(C)nn3-c3ccccc3)c2cc1OC	none (no result: IMPase cell inh)
N#Cc1c(-c2ccco2)nc(SCC(=O)Nc2cccc(Cl)c2)[nH]c1=O	IMPase cell inh inconclusive, IMPase Li cell 10µM
Cc1ccc(-n2c(SCC(=O)Nc3cc(C)on3)nc3c([nH]c4ccccc43)c2=O)cc1	none
CC(=O)CSc1nc(N)c(C#N)c(-c2cccs2)c1C#N	none
CC1(C)OC(=O)C=C[C@@]2(C)C1C[C@@H](O)[C@]1(C)C2CC[C@@]2(C)C(c3ccoc3)OC(=O)[C@H]3O[C@]321 (some centres undefined)	none (no result: IMPase cell inh)
CCCCCCCCCCCCCCCC(=O)NC(C)C(=O)O (centres undefined)	none (no result: IMPase cell inh)
COc1ccc(CCNc2nc3ccccc3n3nnnc23)cc1OC	IMPase Li cell 10µM
Cn1c(=O)c(CCc2ccccc2)nc2cnc(N3CCNCC3)nc21	none (no result: IMPase cell inh)
COc1ccc2cc(C(=O)c3ccccc3)c(=O)oc2c1	none
COc1ccccc1NC(=O)c1nnn(CC(=O)Nc2cccc(SC)c2)c1N	IMPase Li cell 6.3µM
O=C(/C=C\c1ccc(O)c(O)c1)OCCc1ccccc1	none (no result: IMPase Li cell)
COc1cccc(NC(=O)CSc2nc3c(c(-c4ccco4)c2C#N)CCCC3)c1	IMPase Li cell 11µM
CCC(CC)C(=O)Nc1cccc(S(=O)(=O)c2cccc(NC(=O)C(CC)CC)c2)c1	IMPase Li cell 11µM
CCCc1cc(=O)oc2cc(C)cc(O)c12	none
CCCCc1nc2c(c3c1C[C@H](C)OC3)CN(S(=O)(=O)c1ccc(Cl)c3nonc13)CC2	none (no result: IMPase cell inh)
CC(=O)c1sc(NC(=O)CCOc2ccccc2)nc1C	none (no result: IMPase cell inh)
CSc1nc(N)nc(SCC(=O)C23CC4CC(CC(C4)C2)C3)c1C#N	none (no result: IMPase cell inh)
CS(=O)(=O)c1ccc(C(=O)Nc2ccc(N3CCCCC3)cc2)c(Cl)c1	none (no result: IMPase cell inh)
COc1cccc(Cn2nnc(C(=O)Nc3cc(C)ccc3OC)c2N)c1	IMPase Li cell 25µM
O=C(O)C(O)C(O)(Cc1ccc(O)cc1)C(=O)O (centres undefined)	none (no result: IMPase cell inh)
c1cncc(-c2cccnc2)c1	IMPase Li cell 14µM
C=C1C[C@@]23C[C@@]1(O)CC[C@@H]2[C@]12C=C[C@@H](O)[C@](C)(C(=O)O1)[C@@H]2[C@@H]3C(=O)O	none
CCOc1ccc2cc(C(=O)c3ccccc3)c(=O)oc2c1	IMPase Li cell 25µM (no result: IMPase cell inh)
COc1ccc2[nH]c3c(=S)nc[nH]c3c2c1	IMPase Li cell 2.8µM (no result: IMPase cell inh)
CCOC(=O)CCSc1cc(C)c2ccccc2n1	none (no result: IMPase cell inh)
Cn1c(=O)c2c(nc(/C=C\c3cccc(Cl)c3)n2C)n(C)c1=O	none (no result: IMPase Li cell)
Cc1cnc(CNc2ncnc3ccc(-c4ccc(N(C)C)cc4)cc23)cn1	none (no result: IMPase cell inh)
CCOc1ccc(CCNC(=O)CSc2nn(-c3ccc(C)c(Cl)c3)c(=S)s2)cc1OCC	IMPase cell inh inconclusive, IMPase Li cell 10µM
CCc1ccc(NC(=O)CSc2nc3cc(C(=O)OC)ccc3c(=O)n2CC2CCCO2)cc1 (centres undefined)	IMPase Li cell 14µM
Cc1ccc(C)n1-c1ccc(-c2nnc3n2CCCCC3)s1	IMPase cell inh inconclusive, IMPase Li cell 13µM
N#CC1=C2SCN(c3ccccc3)CN2C(=O)CC1c1cccs1 (centres undefined)	IMPase Li cell 28µM
N#Cc1nc(-c2cccc3ccccc23)oc1N1CCCCC1	none
CCOc1cccc(C(=O)Nc2ccc3oc(-c4ccncc4)nc3c2)c1	none (no result: IMPase Li cell)
O=C(CCCN1C(=O)c2ccccc2C1=O)Nc1c2c(nc3c1CCC3)CCC2	IMPase Li cell 11µM
CCCCCCCCCCCCCCCC(=O)OCC(O)C1OC(=O)C(O)=C1O (centres undefined)	none (no result: IMPase cell inh)
CCOC(=O)c1c(-c2ccc(Cl)cc2)c(C#N)c(=O)n(N)c1N	none
C1CCc2nnc(-c3nnc4n3CCCCC4)n2CC1	none
N#Cc1c(N)nc(SCC(=O)C23CC4CC(CC(C4)C2)C3)c(C#N)c1-c1ccc(Cl)cc1	IMPase Li cell 3.5µM
NC(=[SH+])N=N/C=C1/C=CC=CN1.O=S(=O)(O)O.[Fe]	none (no result: IMPase cell inh)
Cc1ccc(-c2csc3nnc(SCC(=O)Nc4nsc(-c5ccccc5)n4)n23)cc1	none
COC(=O)c1ccc2c(=O)n(CC3CCCO3)c(SCC(=O)Nc3ccccc3Cl)nc2c1 (centres undefined)	none
CCC1OC(=O)C(C)[C@@H](O[C@H]2C[C@@](C)(OC)C(O)C(C)O2)C(C)[C@@H](O[C@@H]2OC(C)CC(N(C)C)C2O)[C@](C)(O)CC(C)/C(=N\OCOCCOC)[C@H](C)C(O)[C@]1(C)O (some centres undefined)	none (no result: IMPase cell inh)
CCOC(=O)C12CC1/C(=N\O)c1ccccc1O2 (centres undefined)	none (no result: IMPase cell inh)
N#Cc1cc2c(nc1SCc1ccccc1)CCC2	IMPase Li cell inconclusive
CCCCS(=O)(=O)N1CCc2nc(-c3ccccc3)c3c(c2C1)CO[C@@H](C)C3	none (no result: IMPase cell inh)
O=C(O)c1ccccc1NCc1ccncc1	none
Cc1ccc2nc(-c3ccc(NC(=O)CCS(=O)(=O)c4ccccc4)cc3)sc2c1	IMPase Li cell 13µM
COC(=O)c1cc(Cl)c(NC(=O)/C=C/c2ccc(Cl)cc2)cc1OC	none
COC(=O)c1cc(Cl)c(NC(=O)/C=C/c2ccc(OC)c(OC)c2)cc1OC	IMPase Li cell 10µM
Cc1ccc(CCNC(=O)c2ccc(Nc3nc4ccccc4n4nnnc34)cc2)cc1	none (no result: IMPase Li cell)
Brc1cc(Br)c2ncnc(N3CCCCC3)c2c1	IMPase cell inh inconclusive, IMPase Li cell 13µM
COc1cc2c(C)nc3c(c(C)nn3-c3ccccc3)c2cc1OC	IMPase Li cell 11µM (no result: IMPase cell inh)
COc1ccc(-n2c(SCC(=O)Nc3cc(C)on3)nc3c([nH]c4ccccc43)c2=O)cc1	IMPase Li cell 5µM (no result: IMPase cell inh)
Cc1cccnc1NC(=O)CCCN1C(=O)c2ccccc2C1=O	none
Cc1nonc1NC(=O)CSc1nc(C2CCCCC2)nc2ccccc12	none
CC(=O)O[C@]1(C(C)=O)CC[C@H]2C3C=C(Cl)C4=CC(=O)[C@@H]5C[C@H]5[C@]4(C)C3CC[C@@]21C (some centres undefined)	none (no result: IMPase cell inh)
O=C1C(Cl)=C(Nc2ccc(S(=O)(=O)Nc3ccccn3)cc2)C(=O)c2ccccc21	none (no result: IMPase cell inh)
CN1CCCC2(CCN(C(=O)c3cnccn3)CC2)C1	none (no result: IMPase cell inh)
Cc1nc2ccc(NC(=O)CCS(=O)(=O)c3ccccc3)cc2s1	none (no result: IMPase cell inh)
c1cncc(-c2nn[nH]n2)c1	none
CC(=O)OCC(=O)[C@@]1(O)CCC2C3C[C@H](C)C4=CC(=O)C=CC4(C)C3C(O)CC21C (some centres undefined)	none (no result: IMPase cell inh)
CC(=O)CSc1nc(-c2cccs2)c(C#N)c(=O)[nH]1	IMPase Li cell 7.9µM (no result: IMPase cell inh)
O=C(Cn1nc(-c2ccc(Cl)cc2)c2ccccc2c1=O)Nc1cccc(C(F)(F)F)c1	none (no result: IMPase Li cell)
CNC(=O)Oc1ccc2c(c1)C1(C)CCN(C)C1N2C (centres undefined)	none
O=c1[nH]ncc2ccccc12	none (no result: IMPase cell inh)
Cc1cc2nc(SCC(=O)Nc3nonc3C)c3c(c2cc1C)CCCC3	IMPase Li cell 6.3µM
COc1ccccc1NC(=O)c1nnn(CC(=O)Nc2ccccc2)c1N	none
CCOC(=O)c1sc2nc(NC(=O)COc3ccccc3)sc2c1C	IMPase Li cell 13µM
O=C(Nc1ccc2c(c1)OCCO2)c1cc(-c2ccccn2)nc2ccc(Br)cc12	IMPase Li cell 13µM (no result: IMPase cell inh)
O=C(CCCCCn1c(=S)[nH]c2ccc(N3CCOCC3)cc2c1=O)NCc1ccc(Cl)cc1	IMPase Li cell 11µM (no result: IMPase cell inh)
CCSc1nnc2c(n1)OC(CC)N(C(C)=O)c1ccccc1-2 (centres undefined)	none (no result: IMPase Li cell)
